Results as given in PubChem BioAssay (Tox21).
Results filed as inconclusive are left out. A call without a number means that no potency is given here. Some compounds were tested as several samples or in several runs, with calls that do not always agree. The source made the active and inactive calls. Calls follow the shape of the dose curve; as a rule, active = well fitted cell-killing curve with a large enough effect in the repeat runs; inconclusive = weak or mixed curves; inactive = flat fitted curve, though single readings scatter.

assay: qHTS assay to identify small molecule antagonists of the estrogen related receptor (ERR) signaling pathway from Tox21 library - cell viability counter screen (AID 1224834); details: ERR reporter cells viability, CellTiter-Fluor, 17.5 h; series mostly up to 92.4 µM; viability change, negative = cytotoxic: at the top concentration; also: nearly all actives have a fitted effect of over 30% in size
From the text: National Center for Advancing Translational Sciences [NCATS]
NIH Chemical Genomics Center [NCGC]
U.S. Environmental Protection Agency [EPA]
National Institutes of Environmental Health Sciences [NIEHS]
National Toxicology Program [NTP]
U.S. Food and Drug Administration [FDA]
Estrogen related receptors (ERRs), the first orphan nuclear receptors discovered, play an important role in the control of cellular energy metabolism. ERRs are required for high-energy production in response to the environmental challenges. ERR-alpha was also identified as an adverse marker for breast cancer progression; ERR-alpha-positive tumors have a poor prognosis. To screen and to identify environmental compounds that perturb the ERR signaling pathways could provide valuable information for potential therapeutic or preventive measures in the treatment of metabolic disease. To differentiate true ERR antagonists or agonist from cytotoxic substances, the assay is multiplexed with cell viability assay.
Tox21 Assay Protocol Summary:
The ERR cells were dispensed at 2,000 cells/5 ul/well in 1536-well white plates using a Multidrop dispenser. After the assay plates were incubated at a 37 C/5% CO2 incubator for 6 hours, 23 nL of compounds dissolved in DMSO, positive and negative controls or DMSO only was transferred to the assay plate by a pin tool. The plates were incubated at 37 C for 17.5 hours. 1 ul/well of CellTiter-Fluor reagent was added into the assay plates using a Flying Reagent Dispenser. After 30-minute incubation at 37 C/5% CO2, the fluorescence intensity in the plates was measured using a ViewLux plate reader.
Potency is read from the fitted curve at half-maximal effect.

SMILES	Potency	viability change, negative = cytotoxic
CCCCC(CC)COC(=O)CCCCCCCC(=O)OCC(CC)CCCC (stereo not given)	17.2 µM (active) and inactive	
CC(C)(C)C1CCC(O)CC1 (stereo not given)	inactive	
Oc1ccc2ccccc2c1	inactive	
CC(C)(N=C=O)c1cccc(C(C)(C)N=C=O)c1		0.125% (inactive)
CC(C)NCC(O)COc1cccc2ccccc12 (stereo not given)		-14% (inactive)
COCC(=O)O	inactive	
CCc1ccccc1O		-0.334% (inactive)
Cc1cc(O)cc(C)c1Cl	inactive	
CCCCCCCCCCC=CC1CC(=O)OC1=O (stereo not given)	inactive	
CCCCC(CC)COC(=O)/C=C\C(=O)OCC(CC)CCCC (stereo not given)	inactive	
CCCCC/C=C\C/C=C\CCCCCCCC(=O)OC	inactive	
O=C1O[C@H](CO)[C@@H](O)[C@H](O)[C@H]1O	inactive	
CCCCC(CC)C(=O)OCCOCCOCCOC(=O)C(CC)CCCC (stereo not given)	inactive	
CCCCCCCCCC(=O)O	inactive	
O=S(=O)(O)CCS	inactive	
CC1(C)CC(N=C=O)CC(C)(CN=C=O)C1 (stereo not given)	inactive	
C=C(C)C(=O)OCC(CC)(COC(=O)C(=C)C)COC(=O)C(=C)C	inactive	
Cc1ccc(C(=O)O)o1	inactive	
O=C(Cl)c1c(Cl)c(Cl)c(C(=O)Cl)c(Cl)c1Cl	inactive	
Cc1ccc(C)c(C)c1	inactive	

SMILES	Potency	viability change, negative = cytotoxic
C[C@@H](O)[C@H]1C(=O)N2C(C(=O)O)=C(S[C@@H]3CN[C@H](C(=O)N(C)C)C3)[C@H](C)[C@H]12	inactive	
OC[C@@H](O)[C@@H](O)[C@H](O)[C@@H](O)CO	inactive	
CS(=O)(=O)Nc1ccc([N+](=O)[O-])cc1Oc1ccccc1	30.6 µM (active)	
CCCCCCCCCCCCOCC1CO1 (stereo not given)	inactive	
Oc1ccc2ccccc2c1N=Nc1ccccc1	27.3 µM (active)	
Nc1nc2ncc(CNc3ccc(C(=O)N[C@@H](CCC(=O)O)C(=O)O)cc3)nc2c(=O)[nH]1	inactive	
Nc1cc(-c2ccncc2)c[nH]c1=O	inactive	
NC(=O)/N=N/C(N)=O	inactive	
c1ccc2ccccc2c1	inactive	
O=C(Oc1ccccc1)c1ccc(O)cc1	inactive	
CCCCCC/C=C/CCCCCCCC(=O)O	inactive	
C=C(C)C(=O)OCCCCCC	inactive	
NC(=O)NNc1ccccc1	inactive	
CC1CC(OC(=O)c2ccccc2O)CC(C)(C)C1 (stereo not given)	inactive	
CNC[C@H](O)[C@@H](O)[C@H](O)[C@H](O)CO	inactive	
O=c1c(-c2ccc(O)cc2)coc2cc(O)ccc12		-11.6% (inactive)
O=[N+]([O-])c1cc(N(CCO)CCO)ccc1NCCO	48.5 µM (active)	
CC1(C)O[C@@H]2C[C@H]3[C@@H]4C[C@H](F)C5=CC(=O)CC[C@]5(C)[C@H]4[C@@H](O)C[C@]3(C)[C@]2(C(=O)CO)O1	inactive	
NCc1cccc(CN)c1	inactive	
NS(=O)(=O)c1cc2c(cc1Cl)NC=NS2(=O)=O	inactive	
